This note sets out measurements from PubChem BioAssay AID834 (PCMD, 2007).

Screen size: about 85,000 compounds; about 120 (0.14%) were called active. Many of the other results were omitted from the sample, so actives are more common in it than they were. Unmarked numbers belong to inactive results.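 The calls were made as follows: active = inhibition above 20%; inactive = inhibition below 20%.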

The nature of this assay: clotrimazole potentiators killing Candida biofilms, primary screen, with clotrimazole, Alamar Blue (AID 834).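 Also: preformed 24 hr biofilms exposed to compound for 48 hr; 0% = biofilm without compound and 100% = blank killed by clotrimazole plus chlorhexidine.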 Particulars: C. albicans biofilm + clotrimazole, at 6 µM, stronger effect = higher value.
`O=C(c1cccc(F)c1)N1CCC(O)(c2cccnc2)CC1`: the inhibition was 8.81%. As for `CC(C)(C)c1nc2ccccc2c(=O)n1N1C(=O)c2ccccc2C1=O`, the figure is 1.87%. With `CCOC(=O)CSc1nc2ccc(C)cc2[nH]1`, the inhibition is 4.49%. As for `CCSc1nc(-c2ccc(OC)cc2)cc(-c2ccc(OC)cc2)c1C#N`, the figure is 3.4%. With `CCOC(=O)C(C)n1cnc2sc(C)c(C)c2c1=O` (centres undefined), the inhibition was 9.63%. To `COC(=O)c1cccc(-n2[nH]nnc2=S)c1` belongs -3.99%. Regarding `COCCNC(=O)Cn1cc(C(=O)c2cccs2)c2ccccc21`, the inhibition was -3%. As for `CC(C)N1C(=S)SC(C)(C)C1n1oc(=O)n(-c2ccc(Cl)c(Cl)c2)c1=O` (centres undefined), the figure is 8.09%; as for `CCn1nnnc1SCC(=O)c1ccc(C)cc1C`, -2.31%; as for `O=C(NCc1ccccn1)c1cc(-c2ccccc2Cl)on1`, -4.95%. To `CCC(C)NC(=O)c1ccccc1NC(=O)c1ccccc1N(C)S(C)(=O)=O` (centres undefined) belongs -0.05%; to `CC(C)NC(=O)CSc1nnc(COc2ccccc2Cl)o1`, 5.07%; to `Clc1cccc(N=C2NN=C(c3ccc4c(c3)OCCO4)CS2)c1`, 1.81%. As for `CCOC(=O)C1CSC(CC(=O)Nc2ccc(OCC)cc2)C(=O)N1` (centres undefined), the figure is 3.56%; as for `Cc1cccc(N2CCN(C(c3ccc(N(C)C)cc3)c3nnnn3C(C)(C)C)CC2)c1C` (centres undefined), 4.97%.

Take `COc1c(F)c(F)c(C(=O)O)c(Nc2ccccc2C)c1F`: the inhibition is 0.13%. To `Cn1c(Cc2cccc3ccccc23)nnc1SCC(=O)N1CCN(c2cccc(Cl)c2)CC1` belongs 2.35%; to `Cc1cccc(N2CCN(C(=O)c3cnn4c(C(F)F)cc(-c5ccccc5)nc34)CC2)c1C`, 7.54%.

With `COc1cc2c(cc1OC)C(C(C)C)=NC(C)(C)C2`, the inhibition is 4.82%. To `COc1ccccc1-c1nc(C#N)c(N2CCC(C(N)=O)CC2)o1` belongs 7.17%; to `CCOC(=O)c1c(NC(C)=O)sc2c(O)c(Br)ccc12`, 7.32%. As for `CCC(=O)Nc1ccc(S(=O)(=O)NCC2CCCO2)cc1` (centres undefined), the figure is 5.21%; as for `Cc1ccccc1-n1c(C)cc(/C=C2\NC(=O)NC2=O)c1C`, 2.93%; as for `Fc1ccccc1/C=C1\CCCC2=C1Nc1ncnn1C2c1ccccc1F` (centres undefined), 56.5% (active).

Regarding `COC(=O)c1ccc(CSc2nnc(NC(C)C)s2)cc1`, the inhibition is 8.02%. Regarding `COc1ccc(CN(CC(=O)NC2CCCC2)C(=O)CCC(=O)Nc2cc(C)on2)cc1`, the inhibition was -2.23%. As for `COC(=O)c1ccc(Sc2ccc(F)cc2)c(N)c1`, the figure is 2.2%. As for `O=C(NCC1CCCO1)c1ccc2ccccc2n1` (centres undefined), the figure is 2.84%. To `COc1ccc(CCN2C(=O)C3CC=C(C)CC3C2=O)cc1OC` (centres undefined) belongs 1.85%; to `Cn1c(-c2sc3cc(C(F)(F)F)cnc3c2-c2ccccc2)n[nH]c1=S`, 1.53%; to `Cc1ccc(CS(=O)(=O)CCC(=O)NC2CC2)cc1`, 8.04%.

As to `CC(=O)C1=C(C)NC(C)=C(C(C)=O)C1c1cn(-c2ccccc2)nc1-c1cccs1`, the inhibition was 4.22%. As for `Cc1ccc(NC(=O)N2CCC(c3nc4c(nnn4Cc4c(F)cccc4Cl)c(=O)[nH]3)CC2)cc1`, the figure is 5.75%.

Take `Cc1cc(C)c(OCC(=O)N/N=C/c2ccco2)c(C)c1`: the inhibition was -5.16%. On to `CC(C)(C)c1ccc(OC2=CS(=O)(=O)c3ccccc32)cc1`, for which the inhibition was 1.17%. Consider `CCCCNC(=O)C1(c2ccc(OC)cc2)CCOCC1`, for which the inhibition is 3.55%. To `COC(=O)c1ccccc1Sc1c(/C=N/OCc2ccc(Cl)cc2)c(C(F)(F)F)nn1C` belongs -1.64%. Turning to `CCCCCCNCCn1cnc2c(N)ncnc21`, the inhibition is 8.75%.

Regarding `COc1ccc(Nc2ncc(C(=O)N3CCN(c4ccccc4OC)CC3)c3ccccc23)cc1`, the inhibition was 10.1%. Consider `CN1C(=O)C(CC(N)=O)N(NC(=O)c2ccc(Cl)cc2)C1=S` (centres undefined), for which the inhibition is 7.03%. As for `O=C(NCc1ccccc1)[C@@H]1CSC2c3ccccc3C(=O)N21` (some centres undefined), the figure is -0.55%. With `O=C(Nc1ccccc1-c1nnn(CC(=O)N2CCCc3ccccc32)n1)c1cccc(Cl)c1`, the inhibition is -4.65%.

As to `CCOC(=O)c1sc(NC(=O)CSc2nc(C)cc(C(F)(F)F)n2)c(C#N)c1C`, the inhibition is 4.2%. To `CCOc1cccc(NC(=O)Cn2nc(-c3ccc4c(c3)OCCO4)ccc2=O)c1` belongs -3.83%.

Turning to `O=C(COC(=O)c1n[nH]c2ccccc12)NCc1ccccc1`, the inhibition is 1.24%. To `COc1ccc(NC(=O)Cn2c(=O)n(Cc3ccco3)c(=O)c3ccccc32)cc1` belongs 7.9%. As for `S=C1NC(c2ccccc2)=NCN1c1ccc(Br)cc1`, the figure is 5.98%; as for `CC/C(O)=N\S(=O)(=O)c1ccc(N=NN(C)C)cc1`, 3.86%; as for `Cc1c(C=O)c2ccccn2c1C(=O)c1ccncc1`, -3.35%. As for `COC(=O)c1ccccc1Oc1c(F)c(F)nc(N2CCOCC2)c1F`, the figure is 8.84%; as for `Cc1ccccc1CSCCNC(=O)c1ccc(Cl)c(S(=O)(=O)N2CCOCC2)c1`, 3.05%; as for `C=CCN(C(=O)Cn1ncc2c1-c1cc(C)ccc1OC2)c1ccccc1`, 3.48%.

As for `Cc1ccc(-c2cc(C(=O)NCC3CCCO3)c3ccccc3n2)o1` (centres undefined), the inhibition was 5.01%.

As to `CCOC(=O)c1c(NC(=O)CSc2nnc(CNc3ccc(C)cc3C)o2)sc(C)c1C`, the inhibition is 0.89%. To `CC1=NN(C(C)C)C(=O)C1` belongs 9.86%; to `Cc1cccc(CCNS(=O)(=O)c2ccc(S(=O)(=O)NC3CCCC3)cc2)c1`, -0.29%. Consider `CCOc1ccccc1C(=O)NC1CC2CCCC(C1)N2Cc1ccccc1` (centres undefined), for which the inhibition is 1.7%. With `CN(C)S(=O)(=O)c1ccc(N2CCCC2)c(C(=O)NCc2ccccc2)c1`, the inhibition was -0.61%. As for `CCOC(=O)c1cnc(SCC(=O)Nc2ccccc2C(=O)OC)nc1N`, the figure is 4.94%; as for `CC1CCN(S(=O)(=O)c2ccc(S(=O)(=O)NCc3ccco3)cc2)CC1`, 6.18%.

Turning to `COC(=O)c1ccccc1NC(=O)CN(Cc1ccc(Cl)cc1)S(C)(=O)=O`, the inhibition was 9.25%. For the molecule `Cc1cc(C(=O)OC(C)C(=O)Nc2cccc(S(=O)(=O)N3CCOCC3)c2)c(C)o1` (centres undefined), the inhibition was 0.93%. For the molecule `CC(C)(C)C1CCc2c(sc3nc(SCC(N)=O)nc(N)c23)C1` (centres undefined), the inhibition was 9.53%. As to `CC(C)(C)NC(=O)Cn1c(SCC(=O)Nc2nccs2)nc2ccccc21`, the inhibition was -3.28%. To `CCn1c(=O)c(=O)n(CC)c2cc(S(=O)(=O)N3CCc4ccccc43)ccc21` belongs 1.66%; to `Cc1ccc(-n2ccc(=O)c(C(=O)O)n2)cc1`, 2.26%; to `CC(c1ccco1)N(C(=O)COc1ccccc1[N+](=O)[O-])c1ccccn1` (centres undefined), 7.57%. Take `CCS(=O)(=O)Nc1ccc(C2=NN(S(=O)(=O)c3ccc(F)cc3)C(c3ccco3)C2)cc1` (centres undefined): the inhibition was 2.91%. As for `Cc1ccc(S(=O)(=O)N(c2cccc(C)c2)C2CCS(=O)(=O)C2)cc1` (centres undefined), the figure is 11.2%; as for `O=C(c1ccc(CN2CCOCC2)cc1)N1CCN(c2ccccc2F)CC1`, 3.38%; as for `COc1ccc(CCNS(=O)(=O)c2ccc(F)cc2)cc1OC`, 0.3%. As for `Cc1ccc(Cc2c(C)nc3nc(SCC(=O)NCCN4CCOCC4)nn3c2C)cc1`, the figure is -3.03%; as for `COc1ccc(C2C(C#N)=C(/N=C/N3CCOCC3)OC3=C2C(=O)CC(C)(C)C3)cc1OC` (centres undefined), 13.5%. As for `CCCc1nc(NCc2ccc3c(c2)OCO3)c2nnn(Cc3ccccc3Cl)c2n1`, the figure is 7.6%.

In the case of `OC(COc1ccc2c(c1)CCC2)CN1CCN(c2cccc(Cl)c2)CC1` (centres undefined), the inhibition was 3.52%.

As for `O=c1[nH][nH]c(C(F)(F)F)c1C=NCc1ccccc1Cl`, the inhibition was -3.59%. As for `CC(C)(C)n1nnnc1C(c1ccc(Cl)cc1)N1CCSCC1` (centres undefined), the figure is 6.98%; as for `Cc1nnc(SCC(=O)NC2CCCC2)s1`, 1.39%; as for `CC(=O)Nc1ccc(NC(=O)CSCc2cnn(-c3ccccc3)c2-n2cccc2)cc1`, 5.53%. To `COc1ccccc1C(=O)N1CC2(C)CC1CC(C)(C)C2` (centres undefined) belongs -0.87%; to `O=C(c1ccccc1Oc1ccccc1)N1CCN(c2ccc(F)cc2)CC1`, 6.89%.

For the molecule `CCCCNC(=O)C1CCCNC1=O` (centres undefined), the inhibition is 1.47%.

On to `CC(=O)N(C)c1ccc(NC(=O)C(F)(F)F)cc1`, for which the inhibition was 0.77%. As for `CC1=NN(/C(=N\c2nnc(C)s2)Nc2ccccc2)[C@H](c2ccc(C)cc2)S1`, the figure is 4.3%; as for `O=C1N=C(N2CCCC2)S/C1=C\c1cccc(Br)c1`, 2.13%; as for `CCC(C)NC(=O)c1cc(Cl)ccc1OC` (centres undefined), 3.81%.

As for `COc1ccc(S(=O)(=O)Nc2ccc3oc(C)c(C(C)=O)c3c2)cc1`, the inhibition was -2.16%.

Regarding `Cc1noc(COc2ccccc2OCc2onc(C)c2Cl)c1Cl`, the inhibition was -3.84%. To `CCOC(=O)c1ccc2c(c1)nc(SCC(=O)NC(C)C)n2CC` belongs -0.28%; to `Cc1cccc2nc(CSc3nc4[nH]ncc4c(=O)n3-c3cccc(Cl)c3)cc(=O)n12`, -2.14%. To `Cc1nn(Cc2ccccc2)c2c1C(c1ccccc1)C(C#N)=C(N)O2` (centres undefined) belongs 4.23%. As for `CCc1ccc(NC(=O)CN2C(=O)CSC2=O)cc1`, the figure is 5.49%; as for `CCC(C)NC(=O)CCCc1ccccc1` (centres undefined), 5.94%.

Regarding `CCCn1c(C)cc(C(=O)COC(=O)c2c(C)nn(-c3ccccc3)c2C)c1C`, the inhibition is -1.14%. Consider `O=C1Nc2cc(Cl)c(Cl)cc2N(O)N1c1cc(Cl)cc(Cl)c1`, for which the inhibition is -1.77%. As for `Cc1[nH]n(-c2ccc(Cl)cc2)c(=O)c1/C=N/n1c(C)nc2ccccc2c1=O`, the figure is 7.46%. On to `CCOc1ccccc1NC(=O)c1cccnc1`, for which the inhibition was 4.81%.

For the molecule `CC(C)OC(=O)CN1C(=O)C(=O)c2ccccc21`, the inhibition was -1.96%. To `C=CCOC(=O)C1=C(C)NC(SCC(=O)OCC)=C(C#N)C1c1ccc(C)cc1` (centres undefined) belongs 3.88%.

As to `CCCCNS(=O)(=O)c1ccc(S(=O)(=O)n2cnc3ccccc32)cc1`, the inhibition is 0.82%. As for `O=C(CSc1nnc(-c2cccs2)n1Cc1ccccc1)N1CCc2ccccc2C1`, the figure is 6.37%. Consider `CC1(C)NC(=O)N(CCCCSc2ccc(Cl)cc2)C1=O`, for which the inhibition is 4.05%. As for `CCc1c(O)cc2n(c1=O)-c1ccccc1C2(C)C`, the figure is 5.21%. As for `CCn1nccc1C(=O)Nc1ccc(Cl)c(Cl)c1`, the figure is 6.51%; as for `Cc1ccc(N(Cc2ccc(C(=O)Nc3ccccc3C(=O)NCc3ccco3)cc2)S(C)(=O)=O)cc1C`, 0.88%; as for `Cc1ccc(C(=O)N/N=C/c2sc(=O)n(Cc3cccc(C(=O)O)c3)c2Cl)cc1`, 8.24%. For the molecule `O=C1C(Cl)=C(N2CCOCC2)C(=O)N1c1ccccc1`, the inhibition is 3.34%. To `CCOc1cccc(C(=O)Nc2nnc(-c3cccs3)s2)c1` belongs 5.64%; to `CCCc1nc2sc3c(c2c(=O)n1NC(=O)CCCl)CCCC3`, -7.02%.
